This note sets out measurements from PubChem BioAssay AID588342 (National Center for Advancing Translational Sciences (NCATS), 2011).

The campaign covered roughly 360,000 compounds. About 25,000 (6.9%) were called active. About 9% were inconclusive and are not listed. The sample holds actives, similar compounds and a random draw of the others, so the mix is not that of the screen. Unmarked numbers belong to inactive results. The call rests on the fitted dose curve; in most records, active means well fitted inhibition curve with a large enough effect; inconclusive means small, poorly fitted or top-dose-only effect; inactive means flat fitted curve, though single readings scatter.
Potency means the concentration at half of the fitted maximal effect.

Luciferin 4-monooxygenase (Photinus pyralis), sequence (P08659 whole entry, looked up): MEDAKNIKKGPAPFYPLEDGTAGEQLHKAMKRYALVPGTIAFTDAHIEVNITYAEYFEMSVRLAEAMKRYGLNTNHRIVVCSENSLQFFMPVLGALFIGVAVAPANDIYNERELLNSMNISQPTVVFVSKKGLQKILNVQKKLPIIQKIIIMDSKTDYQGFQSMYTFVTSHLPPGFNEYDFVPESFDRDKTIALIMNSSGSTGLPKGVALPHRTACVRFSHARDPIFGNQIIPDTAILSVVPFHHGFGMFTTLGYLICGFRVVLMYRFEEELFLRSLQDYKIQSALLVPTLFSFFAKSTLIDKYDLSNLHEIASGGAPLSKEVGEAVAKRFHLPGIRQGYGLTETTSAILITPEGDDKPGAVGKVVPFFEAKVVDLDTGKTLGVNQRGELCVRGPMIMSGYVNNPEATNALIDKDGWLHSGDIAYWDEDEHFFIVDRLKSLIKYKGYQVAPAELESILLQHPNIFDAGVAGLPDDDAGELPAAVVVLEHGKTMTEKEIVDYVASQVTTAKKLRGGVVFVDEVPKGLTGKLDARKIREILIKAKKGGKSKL

The assay deals with Luciferin 4-monooxygenase (Photinus pyralis) (UniProt P08659). The assay is described as follows: qHTS profiling assay for firefly luciferase inhibitor/activator using purifed enzyme and Km concentrations of substrates (counterscreen for miR-21 project). Further: nearly all actives have a fitted effect of over 55% in size.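 On activity change, negative = inhibition: plate controls were vehicle for no effect and reference inhibitor for full effect.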 Particulars: purified FLuc, luminescence inhibition; series mostly up to 57.5 µM; activity change, negative = inhibition: at the top concentration. Summed up:
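Biochemical qHTS of compounds, final roughly 60 µM downward over six points, against 10 nM purified firefly luciferase using Km concentrations of substrates (10 uM D-luciferin, 10 uM ATP) in Tris acetate pH 7.5 buffer; luminescence output.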
(qHTS replaces the single test concentration by a dilution series.)
Turning to `COc1ccc(C(CC(=O)Nc2ccc(C)cc2)NC(=O)C(F)(F)F)cc1` (configuration not stated), the “activity change, negative = inhibition” value was -2.17%.
Same read-out and setting: under `O=C(CN1CCc2ccccc2C1)Nc1cccc(S(=O)(=O)N2CCOCC2)c1` stands 0.0865%; under `Cc1cc(C)n(CCNS(=O)(=O)c2ccc(Cl)cc2)n1`, 2.54%.
Same read-out and setting: under `CC(=O)c1c(C)[nH]c(C(=O)COc2ccc3c(C)cc(=O)oc3c2)c1C` stands 5.31%; under `O=C(c1cc(COc2cccc(C(F)(F)F)c2)on1)N1CCSCC1`, -0.261%.
For the compound `Cc1cc(C)c2oc(C(=O)Nc3ccc(S(=O)(=O)Nc4nccc(C)n4)cc3)cc(=O)c2c1`, the “activity change, negative = inhibition” value is -0.483%.
The same measure, in the same setting: under `Cc1cccc(C(=O)Nc2ccc(S(=O)(=O)N3CCCCC3c3cccnc3)cc2)c1` (configuration not stated) stands 3.83%.
As for `Cc1ccc(N2CC(C(=O)Nc3cc(Cl)ccc3-n3cncn3)CC2=O)cc1` (configuration not stated), the “activity change, negative = inhibition” value is 5%.
Turning to `CC1CC(C)CN(C(=O)COC(=O)c2ccc3ncsc3c2)C1` (configuration not stated), the “activity change, negative = inhibition” value is -5.66%.
Same read-out and setting: the result for `Cc1ccc(/C=C(\C#N)C(=O)Nc2cc(C)ccc2C)cc1` reads -2.09%; that for `Cc1ccc(Cl)cc1N(C)C(=O)Cn1nc(Cc2cccnc2)c2ccccc2c1=O`, -1.43%; that for `S=c1[nH]nc(-c2cc(-c3ccccc3)n[nH]2)n1/N=C/c1c2ccccc2cc2ccccc12`, -14.2%.
`CC(=O)Nc1ccc2nc(SCCOc3cc(C)cc(C)c3)sc2c1`: the “activity change, negative = inhibition” value was -7.29%.
`CCOC(=O)c1c(NC(=O)c2ccc(S(=O)(=O)N(CC)CC)cc2)sc2c1CCCCC2`: the “activity change, negative = inhibition” value is -3.1%.
With `CC(=O)c1cc2c(cc1N)OCO2`, the “activity change, negative = inhibition” value was 3.19%.
For the compound `O=C(Cc1cccs1)Nc1ccc([N+](=O)[O-])cc1`, the “activity change, negative = inhibition” value is -12.9%.
For the compound `COc1ccc2c(c1OC)C(=O)N(c1ccc(O)cc1)C2`, the Potency was 15.1 µM (active).
As for `COc1cc(OC)cc(C(=O)OCC(=O)Nc2sccc2C(N)=O)c1`, the Potency is 15.1 µM (active).
Consider `Cc1nc2ccccn2c(=O)c1NC(=O)c1c(F)cccc1F`, for which the “activity change, negative = inhibition” value was 3.3%.
Turning to `Cn1sc(NC(=O)c2ccccc2)nc1=O`, the Potency was 19 µM (active).
For `CC(=O)c1cccc(NC(=O)Nc2ccc(C)cc2)c1`, the Potency was 4.78 µM (active).
Take `CC(NC(=O)c1cccc(S(=O)(=O)N2CCc3ccccc3C2)c1)c1ccco1` (configuration not stated): the “activity change, negative = inhibition” value was 2.97%.
With `COc1ccc(CCNC(=O)c2ccc3c(c2)nc(C)n3-c2ccc(Br)cc2)cc1OC`, the “activity change, negative = inhibition” value was -2.6%.
With `O=c1[nH]c2cc(Br)ccc2n2cccc12`, the “activity change, negative = inhibition” value was 5.01%.
The same measure, in the same setting: under `c1ccc(-n2ncc3c2ncn2c(C4CCCCC4)nnc32)cc1` stands -19.9%.
Consider `CCN(CC(=O)Nc1cc(Cl)ccc1C)C(=O)CSCc1ccccc1`, for which the “activity change, negative = inhibition” value is -2.11%.
`Cc1ccc(S(=O)(=O)c2nc(-c3cccs3)oc2N2CCCCC2)cc1`: the “activity change, negative = inhibition” value is -14%.
Consider `O=C(Cn1ncc(N2CCCC2)c(Br)c1=O)c1ccc(Cl)cc1`, for which the Potency is 19 µM (active).
With `Cc1ccc(C(=O)N/C(=C/c2ccco2)C(=O)NCCc2c[nH]c3ccccc23)cc1C`, the Potency was 10.7 µM (active).
In the case of `O=C(NCc1ccccc1)c1cccc(NC(=O)N2CCSc3ncccc32)c1`, the “activity change, negative = inhibition” value was 2.63%.
`O=C(c1c(Cl)nc2sccn12)N1CCCc2ccccc21`: the “activity change, negative = inhibition” value is -3%.
Turning to `O=C(COC(=O)C1CC2C=CC1C2)Nc1ccccc1` (configuration not stated), the Potency was 16.9 µM (active).
For the compound `CCCc1nc(NCc2ccc3c(c2)OCO3)c2nnn(Cc3ccccc3Cl)c2n1`, the “activity change, negative = inhibition” value is -0.879%.
Consider `O=C(Nc1ccc2c(c1)CCC2)c1ccc(Br)s1`, for which the Potency was 1.9 µM (active).
On to `Cc1cc(C)n(CC(=O)Nc2ccc([N+](=O)[O-])cc2)n1`, for which the “activity change, negative = inhibition” value is 0.707%.
On to `Cc1ccc(SCCSc2ncccn2)cc1`, for which the Potency is 1.69 µM (active).
With `CCOCCCN(C(=O)Cn1nnc(-c2ccc(OC)c(OC)c2)n1)C(CC)C(=O)NC1CCCC1` (configuration not stated), the “activity change, negative = inhibition” value is -2.8%.
In the case of `COc1ccc(OC(C)C(=O)NCCc2nc3ccccc3[nH]2)cc1` (configuration not stated), the “activity change, negative = inhibition” value was -0.594%.
`COc1cc2nc(SCc3ccc(F)cc3)n3nc(CCn4c(C)nc5ccccc54)nc3c2cc1OC`: the “activity change, negative = inhibition” value was 3.7%.
On to `C=CCn1c(SCc2ccc(C(=O)NCCO)cc2)nc2ccccc2c1=O`, for which the “activity change, negative = inhibition” value was -0.552%.
With `C/C(=C/c1ccccc1)C(=O)N1CCN(c2ccccc2)CC1`, the “activity change, negative = inhibition” value is -12.4%.
Take `Cc1cc(OC(=O)c2ccccc2)c([N+](=O)[O-])c(=O)[nH]1`: the “activity change, negative = inhibition” value was -7.98%.
Take `Cc1cccc(C)c1NC(=O)CNC(=O)C1CCCC1`: the “activity change, negative = inhibition” value is 4.17%.
Turning to `CSCCC(NC(=O)c1ccco1)C(=O)Nc1cc(C)ccn1` (configuration not stated), the Potency is 15.1 µM (active).
Turning to `CCCc1cc(C(=O)Nc2ccc(C(=O)OC)cc2)cs1`, the “activity change, negative = inhibition” value was -14.7%.
On to `CCS(=O)(=O)N1CCC(n2c(C)nc3cccnc32)CC1`, for which the “activity change, negative = inhibition” value was 0.647%.
Turning to `CCOc1ccc(C(NC(=O)c2cc(OC)c(OC)c(OC)c2)c2cc(Cl)c3cccnc3c2O)cc1` (configuration not stated), the “activity change, negative = inhibition” value is -4.4%.
Consider `Cc1ccccc1NC(=O)Cn1c(=O)n(CC2CCC(C(=O)NCCc3ccccc3)CC2)c(=O)c2ccccc21` (configuration not stated), for which the “activity change, negative = inhibition” value was -0.569%.
Take `O=C(Cn1nc(C(F)(F)F)c2c1CCCC2)Nc1ccc(Cl)cc1`: the “activity change, negative = inhibition” value was -4.17%.
`CCCCC(CC)CNC(=O)C1CCN(S(=O)(=O)c2cccc3nsnc23)CC1` (configuration not stated): the “activity change, negative = inhibition” value was -6.3%.
`Cc1ccccc1C1=N/C(=C/c2cccnc2)C(=O)O1`: the Potency is 8.49 µM (active).
Turning to `O=C(C1CC1)N1CCc2cc(Br)cc(S(=O)(=O)N3CCN(c4ccccc4F)CC3)c21`, the “activity change, negative = inhibition” value is -7.45%.
